Inconclusive results are not listed. More than one record can exist for a structure, and the calls need not agree. Calls of active or inactive are those of the source. Unless noted, calls follow the shape of the dose curve; as a rule, active = well fitted curve in the direction sought with a large enough effect; inconclusive = small, poorly fitted or top-dose-only effect, or another doubt; inactive = no such curve, though single readings can be large; an effect the other way counts as inactive or inconclusive.
Tests used:
[1] = qHTS profiling of the MIPE4 collection as inhibitors of Plasmodium falciparum (DD2) proliferation (AID 743345; call rule not given here); conditions: P. falciparum Dd2 in erythrocytes, SYBR Green DNA, 72 h; at 28.5 µM (top of the series) unless noted
In short: (§1)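 Erythrocytes infected with P. falciparum (0.3% parasitemia, 2.5% hematocrit) incubated with compounds 72 h at 37 C, 5% CO2. Lysis with saponin/Triton buffer containing SYBR Green I, overnight at room temperature in the dark; DNA fluorescence (485/535 nm) normalised to 0.29 uM artemisinin and DMSO.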

[2] = qHTS profiling of the MIPE4 collection as inhibitors of Plasmodium falciparum (DD2) proliferation (Rep 2) (AID 743346; call rule not given here); conditions: P. falciparum Dd2 in erythrocytes, SYBR Green DNA, 72 h; at 28.5 µM (top of the series) unless noted
In short: as §1

[3] = qHTS profiling of the MIPE4 collection as inhibitors of Plasmodium falciparum (HB3) proliferation (AID 743347; call rule not given here;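 also: plate controls were DMSO vehicle wells for no effect and artemisinin wells for full effect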); conditions: P. falciparum HB3 in erythrocytes, SYBR Green DNA, 72 h; at 28.5 µM (top of the series) unless noted
In short: as §1

[4] = High-throughput drug toxicity screening in the BPDCN cell line Cal-1 (AID 1224825; call rule not given here); conditions: Cal-1 BPDCN cell viability, qHTS; at 45.8 µM (top of the series) unless noted
In short: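 500 Cal-1 cells/well, RPMI + glutamine + 10% FBS (phenol red-free); cpd added by pin tool; 48 h, 37C, 5% CO2; CTG 15 min RT, lumi read. Normalised: DMSO 100%, bortezomib 9.2 uM 0%.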

[5] = qHTS assay for measurement of the activity of small molecule inhibitors on Zika virus induced Caspase-3 activity in human iPSC derived neural progenitor cells (hNPCs) (AID 1224857); also: nearly all actives have a fitted effect of over 65% in size; also: potency is read from the fitted curve at half-maximal effect
In short: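 hNPCs seeded 350 cells/well, cultured 16–20 h; compounds added 1 h before ZIKV (2 FFU/cell), 37 C 6 h. Caspase-Glo 3/7 luminescence after 30 min RT; % inhibition from induction scaled to uninfected (0%) and infected (100%) wells.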

[6] = qHTS assay for measurement of the activity of small molecule inhibitors on Zika virus induced Caspase-3 activity in human astrocytoma cells (AID 1224859); also: potency is read from the fitted curve at half-maximal effect
In short: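 Luminescence read-out (Caspase-Glo 3/7, 30 min RT) of caspase activity in SNB-19 cells infected 6 h with ZIKV, 2 FFU/cell, after 1 h compound pretreatment; % inhibition from induction normalised to uninfected (0%) and infected (100%) wells.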

[7] = qHTS Screen of the MIPE 4.0 Collection Against Ewings Sarcoma (RDES) (AID 1259252); also: nearly all actives have a fitted effect of over 35% in size; also: potency is read from the fitted curve at half-maximal effect
In short: (§2)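 CellTiter-Glo luminescence after 48 h compound exposure (titration) gave viability; percent activity used DMSO-treated cells as no inhibition and medium-only wells as full inhibition. Cells grown in RPMI/5% FBS, dosed 4 h post-seeding.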

[8] = qHTS Screen of the MIPE 4.0 Collection Against Ewings Sarcoma (TC71) (AID 1259253); also: nearly all actives have a fitted effect of over 40% in size; also: potency is read from the fitted curve at half-maximal effect
In short: as §2

[9] = qHTS Screen of the MIPE 4.0 Collection Against Ewings Sarcoma (EW8) (AID 1259255); also: nearly all actives have a fitted effect of over 35% in size; also: potency is read from the fitted curve at half-maximal effect;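 as to viability: 100% = DMSO-treated cells and 0% = medium-only wells without cells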
In short: as §2

[10] = qHTS assay to identify small molecule inhibitors of chordoma cells - UCH-2 (AID 1259356); also: % is scaled to controls: 0 for no effect and ±100 for the full control effect
[11] = qHTS Screen of the MIPE 4.0 Collection Against Ewings Sarcoma (TC32) (AID 1259256); also: nearly all actives have a fitted effect of over 45% in size; also: potency is read from the fitted curve at half-maximal effect
In short: as §2

[12] = qHTS assay to identify small molecule inhibitors of chordoma cells - UCH-1 (AID 1259355); also: nearly all actives have a fitted effect of over 55% in size; also: potency is read from the fitted curve at half-maximal effect
In short: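 Seed 800 cells per well; incubate overnight at 37 C, 5% CO2. Add test compounds (15 concentrations), then the auranofin–topoisomerase-agent combination. Incubate 48hr, add CellTiter-Glo, wait 30min, read luminescence.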

[13] = P-glycoprotein substrates identified in KB-3-1 adenocarcinoma cell line, qHTS therapeutic library screen (AID 1346986); conditions: KB-3-1 parental cells viability, CellTiter-Glo, 72 h; at 44.5 µM (top of the series); also: nearly all actives have a fitted effect of over 60% in size
In short: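 Counter-screen: cherry-picked hits retested in the KB pair and in HEK-293 pcDNA/MDR-19 cells ± tariquidar. Primary screen used 72 h CellTiter-Glo viability in KB-3-1 and KB-8-5-11.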

[14] = Identifying Small Molecule Inhibitors of Pancreatic Cancer Stem Cells (Panc1, Adherent) (AID 1259362); conditions: viability; also: potency is read from the fitted curve at half-maximal effect
In short: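 Pre-formed 14-day tumor spheroids or adherent cells dosed and incubated 48 h, 37C, 5% CO2. Viability assessed by CellTiter-Glo.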

SMILES | parasite growth remaining, % of DMSO control (lower = more inhibition) [1] | parasite growth, % of control (lower = inhibition) [2] | growth, % of control [3] [%] | viability (% of control) [4] | Potency [5] | Potency [6] | Potency [7] | Potency [8] | Potency [9] | Potency [10] | Potency [11] | Potency [12] | outcome [13] | Potency [14]
Cn1nnc2c(C(N)=O)ncn2c1=O | 86.5% | 120% | 98.2 | 80.1% | inactive | inactive | inactive | inactive | inactive | inactive |  |  |  | 
CC(=O)Oc1ccccc1C(=O)Nc1ncc([N+](=O)[O-])s1 | 8.2% [at 57.5 µM] | 7.18% [at 57.5 µM] |  | 38.5% [at 92.2 µM] | 1.91 µM (active) | 1.71 µM (active) and inactive | 21.5 µM (active) | 19.1 µM (active) |  |  | 21.5 µM (active) |  |  | 
Cc1noc(NS(=O)(=O)c2ccc(N)cc2)c1C | 98.9% | 103% | 98.2 | 96.8% | inactive | inactive | inactive | inactive | inactive |  |  | inactive | inactive | 
CNC1CCCN(c2c(F)cc3c(=O)c(C(=O)O)cn(C4CC4)c3c2OC)C1 (stereo not drawn) | 11.8% | 8.93% | 22.8 | 32.3% | inactive | inactive | 14.8 µM (active) | 18.7 µM (active) |  | inactive | 20.9 µM (active) |  | inactive | 
COc1cc2nc(N3CCCN(C)CC3)nc(NC3CCN(Cc4ccccc4)CC3)c2cc1OC | 6.59% | 7.33% | 8.7 | 4.13% | inactive | inactive | 8.33 µM (active) | 10.5 µM (active) | 7.43 µM (active) |  | 5.26 µM (active) |  |  | 2.35 µM (active)
CC(C)(Sc1cc(C(C)(C)C)c(O)c(C(C)(C)C)c1)Sc1cc(C(C)(C)C)c(O)c(C(C)(C)C)c1 | 26.6% | 24.6% | 19.1 | 45.2% | inactive | inactive | 2.96 µM (active) | 20.9 µM (active) | inactive |  | 9.35 µM (active) |  |  | 
CO[C@@]12[C@H](COC(N)=O)C3=C(C(=O)C(C)=C(N)C3=O)N1C[C@@H]1N[C@@H]12 | 7.06% | 6.98% | 2.97 | 2.42% | inactive | inactive | 0.0332 µM (active) | 0.0418 µM (active) |  | inactive | 0.0037 µM (active) | 17.8 µM (active) |  | 
O=NN(CCCl)C(=O)NC1CCCCC1 |  |  |  | 102% | inactive | inactive | inactive | inactive |  | inactive | inactive | inactive | inactive | 
C[C@@H](CN1CC(=O)NC(=O)C1)N1CC(=O)NC(=O)C1 | 88.1% | 105% | 65.5 | 14.7% | inactive | inactive | inactive | inactive | 18.7 µM (active) |  | inactive |  |  | 
CCOC(=O)c1ccc(OC(=O)CCCCCN=C(N)N)cc1 | 89.5% | 118% | 80.6 | 106% | inactive | inactive | inactive | inactive | inactive | inactive |  |  |  | 
CC[C@H](C)C(=O)O[C@H]1C[C@@H](C)C=C2C=C[C@H](C)[C@H](CC[C@@H]3C[C@@H](O)CC(=O)O3)[C@H]21 | 103% | 83.7% | 85.6 | 84.4% | inactive | inactive | 18.7 µM (active) | 14.8 µM (active) |  |  | 7.43 µM (active) |  |  | 
CCn1cc(C(=O)O)c(=O)c2cc(F)c(N3CCNCC3)nc21 | 56.4% | 53.9% |  | 114% | inactive | inactive | inactive | inactive |  |  | inactive | inactive |  | 
OCc1ccc(-c2nn(Cc3ccccc3)c3ccccc23)o1 | 85% | 73.7% | 21.8 | 104% | inactive | inactive | 2.64 µM (active) | 14.8 µM (active) |  |  |  |  | inactive | 
COc1cnc(NS(=O)(=O)c2ccc(N)cc2)nc1 | 95.4% | 79.9% | 58.8 | 21.6% | inactive | inactive | inactive | inactive |  |  | inactive | inactive | inactive | 
C#CCN[C@@H]1CCc2ccccc21 | 129% | 95.4% | 103 | 57.2% | inactive | inactive | inactive | inactive |  |  | inactive |  |  | 
CC1=CC(=O)c2ccccc2C1=O | 48% | 10.3% | 23.6 | 1.39% | inactive | inactive | 18.7 µM (active) | 26.4 µM (active) |  |  | 26.4 µM (active) |  | inactive | 
CCC(C)(C)c1ccc(CC(C)CN2C[C@@H](C)O[C@@H](C)C2)cc1 (stereo partly drawn) | 82.2% | 39% |  | 108% | inactive | inactive | inactive | inactive | inactive |  | inactive | inactive |  | 
CCN1CCCC1CNC(=O)c1cc(S(N)(=O)=O)ccc1OC (stereo not drawn) | 90.1% | 41.9% | 70.9 | 82.8% | inactive | inactive | inactive | 16.6 µM (active) | inactive |  |  |  | inactive | 

Source: PubChem BioAssay (NCATS)
